Holding throughout (assay): DAPPL (digital affinity profiling via proximity ligation, sequencing); 10 mM Tris-HCl pH 7.5, 50 mM NaCl, 1 mM DTT, 4% glycerol, room temperature, 30 min; GST-TFs on glutathione beads, 16-mer random dsDNA library, 0.1% formaldehyde crosslink after washing; high values mean tight binding
Common to all, as to conditions: protein: recombinant; tags: N-terminal GST; dsDNA, one strand shown

For one assay, the target named is T1, GABPA (Homo sapiens, UniProt Q06546 1-454).
T1 sequence: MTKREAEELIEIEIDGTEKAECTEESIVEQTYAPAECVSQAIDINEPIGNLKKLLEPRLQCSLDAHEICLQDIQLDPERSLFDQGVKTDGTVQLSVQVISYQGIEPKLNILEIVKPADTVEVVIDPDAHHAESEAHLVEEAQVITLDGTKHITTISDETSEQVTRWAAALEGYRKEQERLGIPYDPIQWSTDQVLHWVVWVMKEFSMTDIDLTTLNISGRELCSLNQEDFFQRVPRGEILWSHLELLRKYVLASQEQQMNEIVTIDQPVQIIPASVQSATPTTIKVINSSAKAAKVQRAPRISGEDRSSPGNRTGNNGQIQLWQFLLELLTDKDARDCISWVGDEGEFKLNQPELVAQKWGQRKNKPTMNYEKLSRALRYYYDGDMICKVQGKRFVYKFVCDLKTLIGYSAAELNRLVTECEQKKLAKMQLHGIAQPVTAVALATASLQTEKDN
An outline of the steps: (§1)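 GST fusions of human transcription factors were expressed in yeast and captured with glutathione beads. Once given DNA barcodes and pooled alongside a tag-only sample, they were incubated for 30 min at room temperature with 200 nmole of a random double-stranded 16-mer DNA library in Tris/NaCl/DTT/glycerol buffer, then washed, crosslinked (0.1% formaldehyde), proximity-ligated, PCR-amplified and sequenced on an Illumina NextSeq500. The binding signal of each hexamer is its read frequency for a factor divided by its frequency for the tag-only sample.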

The target of a further assay is ELF1 (Homo sapiens, UniProt P32519 1-619). An outline of the steps: as §1
Sequence of ELF1 (P32519 whole entry): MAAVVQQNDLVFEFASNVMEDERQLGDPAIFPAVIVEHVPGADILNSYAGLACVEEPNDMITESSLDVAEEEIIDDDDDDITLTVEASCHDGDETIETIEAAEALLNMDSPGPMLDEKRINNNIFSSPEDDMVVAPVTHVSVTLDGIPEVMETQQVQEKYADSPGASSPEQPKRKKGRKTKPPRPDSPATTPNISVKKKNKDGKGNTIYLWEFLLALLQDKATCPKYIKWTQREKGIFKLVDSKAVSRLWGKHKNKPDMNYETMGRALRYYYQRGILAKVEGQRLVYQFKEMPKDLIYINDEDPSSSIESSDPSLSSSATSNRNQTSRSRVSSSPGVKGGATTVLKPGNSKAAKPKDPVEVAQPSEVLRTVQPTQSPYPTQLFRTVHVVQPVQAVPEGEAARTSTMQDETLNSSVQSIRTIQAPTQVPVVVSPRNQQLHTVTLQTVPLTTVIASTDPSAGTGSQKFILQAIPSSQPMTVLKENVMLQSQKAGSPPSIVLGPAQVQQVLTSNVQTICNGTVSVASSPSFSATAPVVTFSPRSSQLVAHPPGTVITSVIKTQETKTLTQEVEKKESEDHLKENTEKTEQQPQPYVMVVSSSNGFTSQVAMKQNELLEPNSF
For another assay, the target named is SPIB (Homo sapiens, UniProt Q01892 1-262). The method in brief: as §1
Sequence of SPIB (Q01892 whole entry): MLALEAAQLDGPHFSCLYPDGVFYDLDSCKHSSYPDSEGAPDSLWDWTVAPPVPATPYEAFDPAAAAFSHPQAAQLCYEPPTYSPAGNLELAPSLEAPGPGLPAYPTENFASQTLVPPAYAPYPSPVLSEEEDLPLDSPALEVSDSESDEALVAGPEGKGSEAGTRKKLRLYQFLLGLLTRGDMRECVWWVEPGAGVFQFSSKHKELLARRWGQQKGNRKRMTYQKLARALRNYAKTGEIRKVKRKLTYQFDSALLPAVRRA
The next assay has as its target T2, FEV (Homo sapiens, UniProt Q99581 1-238).
T2 sequence: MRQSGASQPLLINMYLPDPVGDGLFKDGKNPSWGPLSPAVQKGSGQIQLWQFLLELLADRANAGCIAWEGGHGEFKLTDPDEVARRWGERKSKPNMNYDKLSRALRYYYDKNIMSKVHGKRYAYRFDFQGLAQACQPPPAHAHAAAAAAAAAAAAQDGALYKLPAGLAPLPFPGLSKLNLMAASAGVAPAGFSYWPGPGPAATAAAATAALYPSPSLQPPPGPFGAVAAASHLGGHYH
The method in brief: as §1

A further assay has as its target ETV5 (Homo sapiens, UniProt P41161 1-510). An outline of the steps:
as §1

In the next assay the target is ELF4 (Homo sapiens, UniProt Q99607 1-663). An outline of the steps: as §1
Sequence of ELF4 (Q99607 whole entry): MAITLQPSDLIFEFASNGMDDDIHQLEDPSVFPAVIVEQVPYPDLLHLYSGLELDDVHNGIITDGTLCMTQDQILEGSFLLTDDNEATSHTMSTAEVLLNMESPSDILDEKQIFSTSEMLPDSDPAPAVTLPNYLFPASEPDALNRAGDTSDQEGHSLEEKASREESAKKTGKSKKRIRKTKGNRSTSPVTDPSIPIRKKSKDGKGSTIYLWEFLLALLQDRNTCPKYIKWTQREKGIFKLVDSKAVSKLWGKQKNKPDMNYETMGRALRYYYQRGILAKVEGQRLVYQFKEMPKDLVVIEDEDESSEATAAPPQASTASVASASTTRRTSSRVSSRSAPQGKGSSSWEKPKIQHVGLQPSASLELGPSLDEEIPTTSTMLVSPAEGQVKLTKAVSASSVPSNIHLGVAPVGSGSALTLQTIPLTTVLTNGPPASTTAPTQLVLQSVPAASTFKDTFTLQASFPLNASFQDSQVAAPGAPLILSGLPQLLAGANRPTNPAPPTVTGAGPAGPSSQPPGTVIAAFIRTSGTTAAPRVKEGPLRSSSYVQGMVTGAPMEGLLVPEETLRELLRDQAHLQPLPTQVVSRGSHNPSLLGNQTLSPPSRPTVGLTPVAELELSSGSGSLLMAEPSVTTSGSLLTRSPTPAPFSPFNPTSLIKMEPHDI
A further assay deals with T3, ELK4 (Homo sapiens, UniProt P28324-2 1-405).
T3 sequence: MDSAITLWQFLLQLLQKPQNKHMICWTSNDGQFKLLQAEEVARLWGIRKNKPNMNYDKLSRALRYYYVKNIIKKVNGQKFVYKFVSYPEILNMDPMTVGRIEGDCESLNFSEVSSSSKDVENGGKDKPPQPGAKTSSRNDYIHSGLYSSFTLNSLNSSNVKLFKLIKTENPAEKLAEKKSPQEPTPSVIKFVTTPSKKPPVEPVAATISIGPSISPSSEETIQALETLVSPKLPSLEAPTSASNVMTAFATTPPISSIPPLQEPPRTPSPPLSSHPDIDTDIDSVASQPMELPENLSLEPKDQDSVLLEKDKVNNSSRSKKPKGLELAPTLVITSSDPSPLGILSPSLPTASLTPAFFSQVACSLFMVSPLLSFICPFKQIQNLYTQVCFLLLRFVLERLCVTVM
An outline of the steps:
as §1

A further assay deals with T4, ETV2 (Homo sapiens, UniProt O00321 1-342).
T4 sequence: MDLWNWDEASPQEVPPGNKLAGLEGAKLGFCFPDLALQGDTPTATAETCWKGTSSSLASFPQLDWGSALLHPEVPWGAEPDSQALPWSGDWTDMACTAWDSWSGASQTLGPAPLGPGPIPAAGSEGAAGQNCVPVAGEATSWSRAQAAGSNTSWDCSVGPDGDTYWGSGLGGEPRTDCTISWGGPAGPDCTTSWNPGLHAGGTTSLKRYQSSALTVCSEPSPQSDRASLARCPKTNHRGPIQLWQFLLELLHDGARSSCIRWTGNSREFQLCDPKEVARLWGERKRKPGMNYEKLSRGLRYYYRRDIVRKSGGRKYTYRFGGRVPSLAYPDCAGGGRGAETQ
The method in brief:
as §1

The target of the next assay is T5, ELF3 (Homo sapiens, UniProt P78545 1-371).
T5 sequence: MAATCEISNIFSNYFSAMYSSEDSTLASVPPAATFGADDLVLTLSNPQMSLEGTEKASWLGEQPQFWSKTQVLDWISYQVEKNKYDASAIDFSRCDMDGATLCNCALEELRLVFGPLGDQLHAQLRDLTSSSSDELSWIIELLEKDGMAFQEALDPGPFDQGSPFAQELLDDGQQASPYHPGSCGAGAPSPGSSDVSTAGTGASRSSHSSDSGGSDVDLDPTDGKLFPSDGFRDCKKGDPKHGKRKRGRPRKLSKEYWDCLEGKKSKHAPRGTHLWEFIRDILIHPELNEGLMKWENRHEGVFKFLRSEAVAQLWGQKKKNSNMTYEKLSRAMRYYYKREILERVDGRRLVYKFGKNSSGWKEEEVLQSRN
The method in brief: as §1

Another assay has as its target ETV1 (Homo sapiens, UniProt P50549 1-477). An outline of the steps:
as §1

The next assay concerns the target T6, ETV3L (Homo sapiens, UniProt Q6ZN32 1-361).
T6 sequence: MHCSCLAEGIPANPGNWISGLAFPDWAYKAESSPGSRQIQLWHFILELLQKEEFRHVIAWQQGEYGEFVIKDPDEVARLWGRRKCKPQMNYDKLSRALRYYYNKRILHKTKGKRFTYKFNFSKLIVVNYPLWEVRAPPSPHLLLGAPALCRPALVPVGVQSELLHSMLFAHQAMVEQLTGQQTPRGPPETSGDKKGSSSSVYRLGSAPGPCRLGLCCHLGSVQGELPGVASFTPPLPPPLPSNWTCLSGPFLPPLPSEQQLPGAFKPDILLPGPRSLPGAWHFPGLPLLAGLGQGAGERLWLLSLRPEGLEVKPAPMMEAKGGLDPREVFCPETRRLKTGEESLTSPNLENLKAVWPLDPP
The method in brief:
as §1

The target of the next assay is T7, ETS2 (Homo sapiens, UniProt P15036 1-469).
T7 sequence: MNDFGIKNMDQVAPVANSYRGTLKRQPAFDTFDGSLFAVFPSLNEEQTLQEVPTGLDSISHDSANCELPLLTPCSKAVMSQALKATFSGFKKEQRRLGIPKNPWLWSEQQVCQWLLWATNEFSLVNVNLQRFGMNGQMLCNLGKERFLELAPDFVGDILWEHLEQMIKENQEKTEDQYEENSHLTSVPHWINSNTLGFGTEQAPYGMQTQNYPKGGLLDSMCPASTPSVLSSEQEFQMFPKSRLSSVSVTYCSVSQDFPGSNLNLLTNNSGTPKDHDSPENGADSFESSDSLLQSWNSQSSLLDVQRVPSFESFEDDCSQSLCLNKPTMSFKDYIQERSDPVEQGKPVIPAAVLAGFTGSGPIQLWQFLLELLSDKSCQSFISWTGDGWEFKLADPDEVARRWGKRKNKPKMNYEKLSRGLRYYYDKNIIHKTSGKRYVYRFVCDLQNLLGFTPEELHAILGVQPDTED
An outline of the steps: as §1

The target in another assay is T8, ETV7 (Homo sapiens, UniProt Q9Y603 1-341).
T8 sequence: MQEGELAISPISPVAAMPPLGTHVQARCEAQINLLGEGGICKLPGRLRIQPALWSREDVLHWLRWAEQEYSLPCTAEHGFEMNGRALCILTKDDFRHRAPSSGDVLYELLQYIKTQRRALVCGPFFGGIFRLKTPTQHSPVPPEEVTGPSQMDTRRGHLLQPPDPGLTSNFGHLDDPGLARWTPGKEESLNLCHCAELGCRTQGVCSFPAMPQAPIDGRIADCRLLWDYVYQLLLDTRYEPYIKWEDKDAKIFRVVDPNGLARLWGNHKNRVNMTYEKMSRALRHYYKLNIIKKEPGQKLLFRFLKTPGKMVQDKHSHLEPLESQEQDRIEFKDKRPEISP
An outline of the steps: as §1

The next assay addresses T9, ETV3 (Homo sapiens, UniProt P41162-2 1-143).
T9 sequence: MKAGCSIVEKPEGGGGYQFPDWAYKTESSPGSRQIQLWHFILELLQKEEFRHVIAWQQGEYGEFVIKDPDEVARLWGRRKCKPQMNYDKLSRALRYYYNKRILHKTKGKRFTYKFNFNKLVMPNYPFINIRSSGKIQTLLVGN
An outline of the steps: as §1

In the next assay the target is ETV6 (Homo sapiens, UniProt P41212 1-452). The method in brief: as §1
Sequence of ETV6 (P41212 whole entry): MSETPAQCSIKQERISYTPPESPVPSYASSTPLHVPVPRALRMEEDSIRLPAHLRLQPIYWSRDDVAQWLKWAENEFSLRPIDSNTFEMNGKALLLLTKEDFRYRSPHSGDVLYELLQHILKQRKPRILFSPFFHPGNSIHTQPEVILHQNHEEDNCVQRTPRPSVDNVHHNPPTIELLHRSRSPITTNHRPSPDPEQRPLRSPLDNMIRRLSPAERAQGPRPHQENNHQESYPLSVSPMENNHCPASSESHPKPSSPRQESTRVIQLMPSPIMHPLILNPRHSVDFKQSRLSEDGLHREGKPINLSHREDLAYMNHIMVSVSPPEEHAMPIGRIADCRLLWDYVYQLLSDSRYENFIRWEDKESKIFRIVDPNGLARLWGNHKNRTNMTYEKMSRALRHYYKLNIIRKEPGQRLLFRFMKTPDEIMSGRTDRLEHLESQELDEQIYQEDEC
A further assay addresses T10, ERG (Homo sapiens, UniProt P11308 1-479).
T10 sequence: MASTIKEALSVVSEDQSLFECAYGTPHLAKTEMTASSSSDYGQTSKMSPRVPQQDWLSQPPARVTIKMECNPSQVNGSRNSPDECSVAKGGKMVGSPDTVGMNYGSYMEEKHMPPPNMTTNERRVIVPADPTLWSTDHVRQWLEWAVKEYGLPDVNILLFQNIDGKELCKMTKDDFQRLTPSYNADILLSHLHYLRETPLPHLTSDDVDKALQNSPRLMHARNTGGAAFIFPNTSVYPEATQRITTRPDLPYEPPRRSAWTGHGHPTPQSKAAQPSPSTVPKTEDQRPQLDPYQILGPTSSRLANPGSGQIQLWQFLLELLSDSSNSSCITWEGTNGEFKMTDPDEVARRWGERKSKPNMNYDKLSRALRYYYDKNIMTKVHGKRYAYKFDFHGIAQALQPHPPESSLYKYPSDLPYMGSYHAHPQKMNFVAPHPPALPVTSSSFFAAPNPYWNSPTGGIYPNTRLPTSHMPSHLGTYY
The method in brief:
as §1

For another assay, the target named is T11, ERF (Homo sapiens, UniProt P50548 1-548).
T11 sequence: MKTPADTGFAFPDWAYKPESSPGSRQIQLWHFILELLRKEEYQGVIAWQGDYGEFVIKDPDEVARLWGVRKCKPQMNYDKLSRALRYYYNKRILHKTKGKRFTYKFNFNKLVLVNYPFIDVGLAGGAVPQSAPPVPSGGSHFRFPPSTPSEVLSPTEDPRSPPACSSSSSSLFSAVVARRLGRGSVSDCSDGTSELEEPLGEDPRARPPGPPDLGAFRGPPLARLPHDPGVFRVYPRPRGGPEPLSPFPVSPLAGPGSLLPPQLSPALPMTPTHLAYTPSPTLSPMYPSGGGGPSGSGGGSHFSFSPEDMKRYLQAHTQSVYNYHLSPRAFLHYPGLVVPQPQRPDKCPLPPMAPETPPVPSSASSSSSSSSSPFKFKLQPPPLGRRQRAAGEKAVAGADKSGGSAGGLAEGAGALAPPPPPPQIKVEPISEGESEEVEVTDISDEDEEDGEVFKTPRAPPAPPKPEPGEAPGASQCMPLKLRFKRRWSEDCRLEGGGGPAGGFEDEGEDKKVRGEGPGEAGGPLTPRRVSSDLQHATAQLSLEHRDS
An outline of the steps: as §1

Sequence of ETV5 (P41161 whole entry): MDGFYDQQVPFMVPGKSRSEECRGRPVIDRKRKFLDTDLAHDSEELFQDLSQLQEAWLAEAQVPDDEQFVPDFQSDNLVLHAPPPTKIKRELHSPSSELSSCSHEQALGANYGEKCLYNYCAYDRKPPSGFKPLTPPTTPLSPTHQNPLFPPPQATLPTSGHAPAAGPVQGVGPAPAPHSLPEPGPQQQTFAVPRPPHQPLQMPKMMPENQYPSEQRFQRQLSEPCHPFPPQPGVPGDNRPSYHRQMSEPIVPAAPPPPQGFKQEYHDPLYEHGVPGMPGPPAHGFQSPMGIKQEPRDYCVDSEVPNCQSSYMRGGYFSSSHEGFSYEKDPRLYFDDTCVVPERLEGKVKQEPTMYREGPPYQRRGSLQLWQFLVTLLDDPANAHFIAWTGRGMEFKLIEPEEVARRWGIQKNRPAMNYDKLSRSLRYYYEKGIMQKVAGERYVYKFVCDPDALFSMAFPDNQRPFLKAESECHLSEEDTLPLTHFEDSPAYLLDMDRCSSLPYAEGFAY
Sequence of ETV1 (P50549 whole entry): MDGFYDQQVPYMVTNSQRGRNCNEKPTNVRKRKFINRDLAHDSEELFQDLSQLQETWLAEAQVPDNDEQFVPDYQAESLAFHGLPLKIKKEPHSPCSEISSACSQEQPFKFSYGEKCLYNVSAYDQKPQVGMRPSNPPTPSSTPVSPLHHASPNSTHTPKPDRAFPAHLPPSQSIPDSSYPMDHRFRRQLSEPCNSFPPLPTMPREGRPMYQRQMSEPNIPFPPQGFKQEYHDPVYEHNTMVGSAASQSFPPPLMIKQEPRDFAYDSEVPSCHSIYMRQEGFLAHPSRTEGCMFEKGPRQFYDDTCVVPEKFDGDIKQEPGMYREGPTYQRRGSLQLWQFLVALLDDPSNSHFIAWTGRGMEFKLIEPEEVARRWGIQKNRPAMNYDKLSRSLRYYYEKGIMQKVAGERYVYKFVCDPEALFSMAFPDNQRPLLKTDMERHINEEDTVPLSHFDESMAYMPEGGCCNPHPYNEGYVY

Regarding CGCGTT, the binding signal is 1.01 fold enrichment (6-mer frequency, TF over GST control) with GABPA; 1.12 fold enrichment (6-mer frequency, TF over GST control) in the assay with ELF1; 1.05 fold enrichment (6-mer frequency, TF over GST control) with SPIB; 1.09 fold enrichment (6-mer frequency, TF over GST control) in the assay with FEV; 1.02 fold enrichment (6-mer frequency, TF over GST control) in the assay with ETV5; 1.1 fold enrichment (6-mer frequency, TF over GST control) with ELF4. The binding signal is 1.09 fold enrichment (6-mer frequency, TF over GST control) with ELK4; 1.16 fold enrichment (6-mer frequency, TF over GST control) with ETV2; 1.05 fold enrichment (6-mer frequency, TF over GST control) with ELF3; 1.06 fold enrichment (6-mer frequency, TF over GST control) with ETV1; 1.15 fold enrichment (6-mer frequency, TF over GST control) with ETV3L; 1.13 fold enrichment (6-mer frequency, TF over GST control) with ETS2. For the same sequence, the binding signal with ETV7 is 1.02 fold enrichment (6-mer frequency, TF over GST control); with ETV3 it was 1.03 fold enrichment (6-mer frequency, TF over GST control); with ETV6, 1.06 fold enrichment (6-mer frequency, TF over GST control).

Consider AGCGCT, for which the binding signal with GABPA was 1.04 fold enrichment (6-mer frequency, TF over GST control); with ERG, 1.02 fold enrichment (6-mer frequency, TF over GST control); in the assay with ELF1 it was 1.05 fold enrichment (6-mer frequency, TF over GST control); in the assay with SPIB it was 1.09 fold enrichment (6-mer frequency, TF over GST control); with FEV, 1 fold enrichment (6-mer frequency, TF over GST control); with ETV5 it was 1.01 fold enrichment (6-mer frequency, TF over GST control). Moreover, the binding signal in the assay with ELF4 was 1.06 fold enrichment (6-mer frequency, TF over GST control); in the assay with ETV1, 1.02 fold enrichment (6-mer frequency, TF over GST control); with ERF, 1.04 fold enrichment (6-mer frequency, TF over GST control); with ETV3L it was 1.08 fold enrichment (6-mer frequency, TF over GST control); with ETS2 it was 1.09 fold enrichment (6-mer frequency, TF over GST control); with ETV3, 1.01 fold enrichment (6-mer frequency, TF over GST control).
